Binding signal data for 14 molecules are collected here from PMC12136788.

The labels stand for the following.
B1: chr16:94664741:94664742:+_ENSMUSG00000040785_ENSMUST00000117648|mus_hu|mus_mus_mus_hu_False|48_78 (ssRNA)
RNA: GGGAGUUCUACAGUCCGACGAUCUGGUACUGAUCUUGGUAGCUGAUAUUCAGGAGAAAUGUUGGCCAAGGGUGUAUAUAUGCUGGUGAACUGCGACAAACCUGGUAACACGUUUAUGUAUGCUGGCGGUGUCUGGGUGAUAUCCAACAGAGGAUUGAGCAUCA
B2: 203421096_203421216_3307_3pUTR_ENSG00000204217_ENST00000374580|human|control|control (ssRNA)
RNA: GGGAGUUCUACAGUCCGACGAUCAGAUCCAGAGAAUUAGGCCUCUGUGCUCUUCUGGGCUUUGAUGGCCCAGGAUCUGCUGCUGUGCUUGGAACACCCUGUGCAAGAACAUCUUGUUCUGAACAUGGAUUGCUGUUGUUGUUACAACAGAGGAUUGAGCAUCA
B3: chr11:87793471:87793472:-_ENSMUSG00000020483_ENSMUST00000020775|mus_mus|mus_mus_mus_hu_False|58_98 (ssRNA)
RNA: GGGAGUUCUACAGUCCGACGAUCUGGACUUGAAAAUAAAAAAAAUAGCUGGAUCCCCCACCCCCCCACAUUGUCAACCCUAUGCGAGAGUUUUGAAGGCGACUCAUGAAAAUCAGCAGCUCAAACGGCAAUGACCACCCCACCCAACAGAGGAUUGAGCAUCA
B4: chr11:87793471:87793472:-_ENSMUSG00000020483_ENSMUST00000020775|mus_mus|mus_mus_mus_hu_False|1_98 (ssRNA)
RNA: B3 RNA with U82C, G83A, C140A, A141C
B5: chrX:16864032:16864033:-_ENSG00000102054_ENST00000404022|hu_hu|FALSE|FALSE (ssRNA)
RNA: GGGAGUUCUACAGUCCGACGAUCCAUGAUGUUAUCCUCAGACACUGAGCAAAUGACCCAAGGCUCAUUGGGGUUCCAGCUAAAAUCUGAAAUCUUAGCAGUGUGUCCUCCAUGAAUAAACAGGAGUUCUGGAGGCCCAUCUUCCAACAGAGGAUUGAGCAUCA
B6: chr4:57314706:57314707:+_ENSG00000128050_ENST00000264221|hu_mus|hu_hu_hu_mus_True|18_58 (ssRNA)
RNA: GGGAGUUCUACAGUCCGACGAUCCAGAAUUUCAAAAAUAGCUUGUGUGGCAUGACUCAUGAUGUCCACUUCAGUCUGGCCUAUAAGAAGGCCAGCAAAACAGAAUUUUGCAGCAAUCAGCUGUUCCUCAGACCACUGUGGAUCCAACAGAGGAUUGAGCAUCA
B7: chr11:87793471:87793472:-_ENSMUSG00000020483_ENSMUST00000020775|mus_mus|mus_mus_mus_hu_False|98_98 (ssRNA)
RNA: B3 RNA with U82C, G83A
B8: chr11:87793471:87793472:-_ENSMUSG00000020483_ENSMUST00000020775|mus_mus|mus_mus_mus_hu_False|38_88 (ssRNA)
RNA: GGGAGUUCUACAGUCCGACGAUCUGGACUUGAAAAUAAAAGAAUAAGCUAGAUUUCCCACCCCCCCACAUUGUCAACCCUACACGAGAGUUUUGAAUGAUUCAUAAGAAAAUCAGCAGCUCAAACGGCAAUGACCACCCCACCCAACAGAGGAUUGAGCAUCA
B9: chr11:87793471:87793472:-_ENSMUSG00000020483_ENSMUST00000020775|mus_mus|mus_mus_mus_hu_False|88_98 (ssRNA)
RNA: B3 RNA with G50A, C54U, C55U, U82C, G83A
B10: chr4:57314706:57314707:+_ENSG00000128050_ENST00000264221|hu_mus|hu_hu_hu_mus_True|1_18 (ssRNA)
RNA: B6 RNA with G78C, G86C, A141G
B11: chr11:87793471:87793472:-_ENSMUSG00000020483_ENSMUST00000020775|mus_mus|mus_mus_mus_hu_False|38_98 (ssRNA)
RNA: B8 RNA with G41A, U44A, A45U, A50G, U54C, U55C
B12: chr11:87793471:87793472:-_ENSMUSG00000020483_ENSMUST00000020775|mus_mus|mus_mus_mus_hu_False|1_108 (ssRNA)
RNA: GGGAGUUCUACAGUCCGACGAUCUGGGGGCUGGGGAAAAAGAAUAAGCUGGAUCCCCCACCCCCCCACAUUGUCAACCCUACACGAGAGUUUUGAAGGCGACUCAUGAAAAUCAGCAGCUCAAACGGCAAUGACCACCCACCCCAACAGAGGAUUGAGCAUCA
B13: chr11:87793471:87793472:-_ENSMUSG00000020483_ENSMUST00000020775|mus_mus|mus_mus_mus_hu_False|68_98 (ssRNA)
RNA: B3 RNA with U70G, U82C, G83A
B14: chr14:103803487:103803488:+_ENSG00000100664_ENST00000558506|hu_hu|FALSE|FALSE (ssRNA)
RNA: GGGAGUUCUACAGUCCGACGAUCGAGUUUAUGAUGUGUGUCAAGCAUGCCUCGAUAGCCACAGGCUUUACAAGAAUUACCUAUUGUUUGCUUCUUUGGAUUGACAUGCAAAUCUGUUUCAGGAUUCUCACAUUCAGGACAGAGCAACAGAGGAUUGAGCAUCA

Residue numbers refer to the chain shown, from its start. In all, about 24,000 sequences were measured (“enrichment r”: median about 0.99, highest 2% from about 3.7 on). This excerpt belongs to a sample that is enriched for the highest values.

For the assay, the target named is T1, UNK ZnF1-3 (human, UniProt Q9C0B0 31-174).
T1 sequence: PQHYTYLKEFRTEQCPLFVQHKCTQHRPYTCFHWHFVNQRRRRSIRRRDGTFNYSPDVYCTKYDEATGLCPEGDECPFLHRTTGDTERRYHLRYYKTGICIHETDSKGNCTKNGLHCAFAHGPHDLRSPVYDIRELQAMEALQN
Briefly: nsRBNS (natural sequence RNA bind-n-seq); RBNS binding buffer (assumed for nsRBNS): 25 mM Tris pH 7.5, 150 mM KCl, 3 mM MgCl2, 0.01% Triton X-100, 500 ug/ml BSA, 20 U/ml SUPERase-In, 4 C; UNK is unkempt and MSI1 is Musashi-1; names of the RNAs are library labels; protein concentration not given here; high values mean tight binding.
Turning to B1, the binding signal was determined as 1.01 enrichment R. In the case of B2, the binding signal was 0.924 enrichment R. In the case of B3 it was 3.93 enrichment R.

On to B4, for which the binding signal turned out to be 3.94 enrichment R. B5 returned a binding signal of 1.18 enrichment R.

B6 came in with a binding signal of 0.97 enrichment R.

For the molecule B7, the binding signal was 4.07 enrichment R. As to B8, the binding signal turned out to be 1.97 enrichment R. On to B9, for which the binding signal amounted to 3.58 enrichment R. On to B10, for which the binding signal turned out to be 0.937 enrichment R. With B11, the binding signal amounted to 4.29 enrichment R. For the molecule B12, the binding signal worked out at 1.72 enrichment R. The molecule B13 yielded a binding signal of 3.54 enrichment R. For B14, the binding signal is 1.32 enrichment R.
